Activity calls are given as the source filed them.
Legend:
[1] = compound effects on lung adenocarcinoma cell viability – A549, calcein-AM fluorescence, 48 h, basal, profiling panel (AID 1162); conditions: higher = more signal
[2] = compound effects on differentiated 3T3-L1 adipocyte viability – cell-based, 3T3-L1 adipocytes, calcein-AM fluorescence, 48 h, basal, profiling panel (AID 1163); conditions: 3T3-L1 adipocytes viability, higher = more signal
[3] = compound effects on hepatocellular carcinoma cell viability – HepG2, calcein-AM fluorescence, 48 h, basal, profiling panel (AID 1164); conditions: higher = more signal
[4] = compound effects on multiple myeloma cell viability – MM1S, calcein-AM fluorescence, 48 h, basal, profiling panel (AID 1165); conditions: higher = more signal
[5] = calcein-AM signal in unstimulated myeloma cells – cell-based, calcein-AM fluorescence, 48 h, PK04 Diversity Set, profiling panel (AID 1166); conditions: RPMI8226 myeloma viability, higher = more signal;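 also: cells grown under basal conditions without added stimulus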
[6] = JC-1 mitochondrial signal, unstimulated HepG2 cells – cell-based, JC-1 fluorescence, 24 h, 100 nL compound, profiling panel (AID 1167); conditions: HepG2 mitochondrial potential, higher = more signal
[7] = JC-1 mitochondrial signal, unstimulated adipocytes – cell-based, JC-1 fluorescence, 3T3-L1 adipocytes, 24 h, 100 nL compound, profiling panel (AID 1168); conditions: JC-1 mitochondrial fluorescence, higher = more signal, called active from +8 up or from −8 down
[8] = JC-1 mitochondrial signal, unstimulated myeloma cells – cell-based, JC-1 fluorescence, RPMI8226, 24 h, 100 nL compound, profiling panel (AID 1169); conditions: JC-1 mitochondrial potential fluorescence, higher = more signal
[9] = JC-1 mitochondrial signal, unstimulated MM1S myeloma – cell-based, JC-1 fluorescence, 24 h, 100 nL compound, profiling panel (AID 1170); conditions: MM1S mitochondrial potential, higher = more signal
[10] = resazurin metabolic signal in A549 cells – cell-based, resazurin fluorescence, 24 h, PK04 Diversity Set, profiling panel (AID 1171); conditions: A549 viability, higher = more signal, called active from +8 up or from −8 down
Also: test concentration not given here.

SMILES | z-score [1] | z-score [2] | z-score [3] | z-score [4] | z-score [5] | z-score [6] | z-score [7] | z-score [8] | z-score [9] | z-score [10]
COc1ccc(C(O)C2C=CC3C(=O)N(c4ccccc4)C(=O)C3N2Nc2ccccc2F)cc1OCc1ccccc1 (stereo not given) | -0.0678 | -1.77 | -0.561 | 0.0664 | -0.43 | -1.51 | -0.838 (inactive) | -0.75 | -0.909 | -0.179 (inactive)
C=CCOC(=O)[C@@H]1[C@H]2C(=O)O[C@H](c3ccccc3)[C@H](c3ccccc3)N2[C@H](c2ccc(OCCOC(=O)[C@@H]3C[C@@H]4C(=O)N[C@@H](CCCCN(C)C)C(=O)N4[C@@H]3c3ccc(O)cc3)cc2)[C@@]12C(=O)Nc1ccc(I)cc12 | -0.303 | -0.247 | 0.295 | -0.7 | -0.857 | -1.93 | -0.171 (inactive) | -0.95 | -1.45 | 0.417 (inactive)
CN1C(=O)C2C=CC(C(O)Cc3ccccc3)N(Nc3ccccc3)C2C1=O (stereo not given) | 0.368 | -1.33 | 0.0486 | -1.48 | -0.618 | -1.32 | -1.06 (inactive) | 0.0363 | 0.155 | -0.528 (inactive)
O=C(NCC(F)(F)F)[C@@H]1c2ccccc2C(=O)N(C2CCCCC2)[C@H]1c1ccc(CO)cc1 | 0.216 | 0.48 | 0.354 | -0.515 | 0.597 | 0.912 | -1.29 (inactive) | 0.329 | 1.67 | 1.21 (inactive)
[N-]=[N+]=NCc1ccccc1[C@@H]1OC(c2ccc(OCCCO)cc2)=N[C@]1(CCS(=O)(=O)c1ccccc1)C(=O)NCCN1CCOCC1 | 1.68 | -0.0282 | 1.61 | 0.377 | 0.501 | 0.374 | 0.995 (inactive) | 0.127 | -0.806 | -0.597 (inactive)
CN1C(=O)C2C=CC(C(O)c3ccccc3)N(Nc3ccccc3)C2C1=O (stereo not given) | -1.3 | -0.559 | -0.761 | -1.4 | 0.362 | -1.69 | -0.441 (inactive) | 0.636 | -0.207 | -1.26 (inactive)
C=CCOC(=O)[C@H]1[C@@H]2C(=O)O[C@@H](c3ccccc3)[C@@H](c3ccccc3)N2[C@@H](c2ccc(OCCOC(=O)[C@@H]3C[C@@H]4C(=O)N[C@@H](CCCC[N+](C)(C)C)C(=O)N4[C@@H]3c3ccc(O)cc3)cc2)[C@]12C(=O)Nc1ccccc12 | 1.23 | 1.53 | -0.265 | -1.07 | 0.95 | -1.37 | 0.396 (inactive) | -0.923 | -0.504 | 1.19 (inactive)
CCOC(=O)C=Cc1cc([N+](=O)[O-])ccc1O | -0.563 | 1.39 | -1.27 | 0.112 | -2.29 | -1.91 | 0.428 (inactive) | -0.403 | -0.889 | 0.384 (inactive)
CCCCCCC#C[Si](O[C@H](c1ccccc1)c1cn([C@H](CO)Cc2ccccc2)nn1)(C(C)C)C(C)C | 1.77 | -0.121 | -0.407 | -0.178 | -0.542 | 0.338 | -0.94 (inactive) | -0.229 | -1.75 | 0.419 (inactive)
[N-]=[N+]=NCc1ccccc1C[C@]1(C(=O)O)N=C(c2ccc(OCCCO)cc2)O[C@H]1c1ccccc1N=[N+]=[N-] | -0.882 | 1.09 | -0.826 | -2.06 | -3.85 | -1.93 | -0.456 (inactive) | -1.05 | -0.887 | -1.77 (inactive)
C=C(COC)/C(=C/C[C@@H](OC(C)=O)c1ccc(OCCO)cc1)c1cc(C(=O)OC)ccc1OC | -0.534 | -0.0502 | -0.0182 | -1.25 | -0.648 | 0.592 | -0.512 (inactive) | -0.729 | -0.723 | 0.916 (inactive)
COCCOC(=O)N1C(=O)[C@@]2(c3cc(C#CC4=CCCCC4)ccc31)[C@H](C(=O)Nc1nc3ccccc3s1)[C@H]1C(=O)O[C@H](c3ccccc3)[C@H](c3ccccc3)N1[C@@H]2c1ccc(OCCO)cc1 | -0.104 | 0.747 | 0.185 | -0.953 | -0.856 | -2.95 | 0.662 (inactive) | -0.583 | -1.12 | -0.309 (inactive)
O=C1OCCC/C=C\[C@H]2OC34C=CCN(Cn5nnc6ccccc65)C(=O)[C@H]3N(CCO)C(=O)[C@@H]4C12 (stereo not given in full) | 0.499 | 1.02 | -0.822 | 0.971 | -0.117 | 0.31 | 0.192 (inactive) | 0.656 | -0.345 | -0.66 (inactive)
CCCCN1CC=CC23O[C@@H]4/C=C\CCC(C)OC(=O)C4[C@H]2C(=O)N(CCCCCO)[C@@H]3C1=O (stereo not given in full) | -0.143 | 0.0763 | 0.478 | 1.52 | 0.096 | 0.241 | 0.9 (inactive) | 0.32 | -0.133 | 0.455 (inactive)
COc1ccc(CCNC(=O)[C@@]2(C)c3ccccc3C(=O)N(Cc3cc(F)cc(C(F)(F)F)c3)[C@H]2c2ccc(CO)cc2)cc1 | 0.805 | 0.766 | 0.41 | -1.86 | -2.07 | 0.857 | -0.633 (inactive) | -0.601 | 1.08 | 0.396 (inactive)
O=C1O[C@@H](c2ccccc2)[C@@H](c2ccccc2)N2[C@@H](c3ccccc3OCCO)[C@]3(C(=O)Nc4ccc(C#CC5=CCCCC5)cc43)[C@@H](C(=O)Nc3nc4ccccc4s3)[C@H]12 | -1.36 | 0.608 | -0.786 | -2.8 | -2.88 | -2.9 | -0.353 (inactive) | -1.05 | -1.42 | -0.301 (inactive)
C[C@]1(C(=O)NC2CC2)c2ccccc2C(=O)N(Cc2cc(C(F)(F)F)cc(C(F)(F)F)c2)[C@H]1c1ccc(CO)cc1 | 1.34 | 0.254 | 1.44 | 0.274 | 0.56 | 2.04 | -0.0278 (inactive) | -0.105 | -0.262 | 0.89 (inactive)
C=CCOC(=O)[C@H]1[C@@H]2C(=O)O[C@@H](c3ccccc3)[C@@H](c3ccccc3)N2[C@@H](c2ccc(OCCOC(=O)[C@H]3C[C@H]4C(=O)N5CCC[C@H]5C(=O)N4[C@H]3c3ccc(O)cc3)cc2)[C@]12C(=O)Nc1ccccc12 | -0.45 | 1.46 | 0.226 | -0.0596 | -0.653 | -1.37 | 1.22 (inactive) | -0.515 | -0.857 | 0.315 (inactive)
CN1C(=O)C2C=CC(C(O)C3CC=CCC3)N(NC(=O)OC(C)(C)C)C2C1=O (stereo not given) | 0.414 | -0.61 | -0.622 | -0.0764 | -0.291 | -1.58 | -0.493 (inactive) | 0.295 | -0.121 | -0.111 (inactive)
O=C1OCCC/C=C\[C@H]2OC34C=CCN(Cc5ccccc5)C(=O)[C@H]3N(CCCCCCO)C(=O)[C@@H]4C12 (stereo not given in full) | 2.3 | 0.0451 | 0.685 | 1.85 | 1.05 | 1.54 | 0.948 (inactive) | 0.44 | -1.11 | 1.28 (inactive)
O=C1O[C@H](c2ccccc2)[C@H](c2ccccc2)N2[C@H]1[C@@H](C(=O)O)[C@]1(C(=O)Nc3ccc(C#CCCO)cc31)[C@H]2c1ccc(O)cc1 | 1.46 | 0.339 | -0.215 | 0.536 | 0.858 | -0.308 | -0.395 (inactive) | -0.896 | -0.565 | 1.52 (inactive)
CCOC(=O)C1=CCC(c2ccc(C)cc2)N(S(=O)(=O)c2ccc(C)cc2)C1 (stereo not given) | -1.25 | -0.825 | -0.743 | -0.537 | -1.37 | 5.35 | -1.08 (inactive) | 0.0194 | -1.82 | 0.697 (inactive)
O=C1NC(=O)C2C1C=CC(C(O)c1cccc3ccccc13)N2Nc1ccccn1 (stereo not given) | 0.428 | -0.608 | -0.32 | 0.002 | -0.0565 | 0.15 | -0.0987 (inactive) | -0.216 | -0.184 | -0.721 (inactive)
O=C(NCc1ccccc1)[C@@H]1c2ccccc2C(=O)N(CC23CC4CC(CC(C4)C2)C3)[C@H]1c1ccc(CO)cc1 | 0.449 | -0.475 | 0.57 | -0.708 | -0.896 | 0.362 | -0.924 (inactive) | -0.136 | -0.711 | -0.471 (inactive)
OC([C@@H]1CC(c2ccccc2)=NO1)[C@H]1CC(c2ccccc2)=NO1 (stereo not given in full) | 1.51 | 0.222 | 1.59 | 0.703 | -0.132 | 1.05 | 0.635 (inactive) | -0.847 | 0.439 | 1.04 (inactive)
Cc1ccc(C(C)CC(O)C2C=CC3C(=O)N(C)C(=O)C3N2NC(=O)OC(C)(C)C)o1 (stereo not given) | 0.987 | -0.515 | 0.917 | -0.193 | -0.883 | -0.768 | -0.632 (inactive) | -0.876 | -0.357 | 0.543 (inactive)
COc1ccc([Si](C)(C)[C@@H]2[C@@H](CC(=O)N3Cc4ccccc4C[C@H]3CO)O[C@]3(C(=O)N(C)c4c(Br)cc(C)cc43)[C@H]2C)cc1 | -0.721 | 0.181 | -3.73 | -2.66 | -4.35 | 0.634 | 0.596 (inactive) | -0.976 | -2.23 | -1.18 (inactive)
COC(=O)[C@@]1(Cc2ccc(OC)cc2)[C@H]2c3cc(C(=O)N(C)C)n(CCN4CNCC4=O)c3C[C@H]2CN1C(=O)c1ccccc1 | -0.663 | -0.261 | -0.254 | 0.316 | 0.177 | -0.812 | 0.489 (inactive) | -0.111 | -1.28 | 0.367 (inactive)
C=CCOC(=O)[C@@H]1[C@H]2C(=O)O[C@H](c3ccccc3)[C@H](c3ccccc3)N2[C@H](c2ccc(OCCOC(=O)[C@@H]3C[C@@H]4C(=O)N[C@@H](CCCC[N+](C)(C)C)C(=O)N4[C@@H]3c3cccc(OCCO)c3)cc2)[C@@]12C(=O)Nc1ccc(I)cc12 | -0.477 | 0.788 | -0.776 | -2.78 | -2.03 | -0.605 | 0.902 (inactive) | -0.637 | -1.22 | 0.504 (inactive)
O=C1c2ccccc2[C@](Cc2ccccc2I)(C(=O)NC2CC2)[C@H](c2ccc(CO)cc2)N1C1CCCCC1 | 0.818 | 0.835 | 0.677 | -1.02 | -1.98 | 2.11 | 0.252 (inactive) | -0.482 | -0.299 | 0.91 (inactive)

Reference: PubChem BioAssay
